PubChem BioAssay (Tox21)
A number with no mark means an inactive call. Records with an inconclusive call do not appear. Entries that show only a call come without a potency. Calls of active or inactive are those of the source. Unless noted, the call rests on the fitted dose curve; in most records, active means well fitted curve in the direction sought with a large enough effect in the repeat runs; inconclusive means weak or mixed curves; inactive means no such curve, though single readings can be large; an effect the other way counts as inactive or inconclusive.

Legend:
[1] = qHTS assay for small molecule agonists of the p53 signaling pathway (AID 651631; calls by dose curve; further: nearly all actives have a fitted effect of over 15% in size)
Summary of the method: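 HCT-116 p53RE-bla reporter line, 16 h compound treatment at 37 °C, then fluorescence after 2 h with B/G FRET substrate.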

[2] = qHTS assay for small molecules that induce genotoxicity in human embryonic kidney cells expressing luciferase-tagged ATAD5 (AID 651632); further: nearly all actives have a fitted effect of over 15% in size
Summary of the method: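 Reporter cells (HEK293T) express luciferase-tagged ATAD5, a protein that accumulates after DNA damage. Treat 16 hr at 37C/5% CO2, add Amplite, wait 30 min at RT, and read luminescence.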

[3] = qHTS assay for small molecule agonists of the p53 signaling pathway - cell viability (AID 651633; calls by dose curve;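 further: p53RE-bla HCT reporter cells with a stable beta-lactamase p53 reporter; series mostly up to about 83 µM; nearly all actives have a fitted effect of over 30% in size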)
Summary of the method: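 p53RE-bla cells were treated with compound for 16 hours at 37 C. Cytotoxicity was then measured as CellTiter-Glo luminescence after 30 min at room temperature.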

[4] = qHTS assay for small molecules that induce genotoxicity in human embryonic kidney cells expressing luciferase-tagged ATAD5 - cell viability (AID 651634; calls by dose curve; further: nearly all actives have a fitted effect of over 25% in size)
Summary of the method: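 Seeding of 2,000 HEK293T ATAD5-luciferase cells per well preceded pin-tool compound transfer. Plates sat 15.5 hr at 37C under 5% CO2, then fluorescence was read after 30 min with CellTiter-Fluor.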

[5] = qHTS assay for small molecule disruptors of the mitochondrial membrane potential - cell viability (AID 720634; calls by dose curve;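 further: human HepG2 liver cancer cells; series mostly up to about 83 µM; nearly all actives have a fitted effect of over 20% in size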)
Summary of the method: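 Measuring cytotoxicity alongside mitochondrial potential, the screen quantified ATP by luminescence in HepG2 cells after 1 hr compound incubation and a 30 min room-temperature CellTiter-Glo step.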

[6] = qHTS assay to test for compound auto fluorescence at 590 nm (red) in HepG2 cells (AID 720674)
Summary of the method: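 HepG2 cells, 2,000 per well in MEM with 10% FBS, attached overnight at 37 C, then got 23 nL compound or DMSO. After 1 hr at 37 C, 5% CO2, red fluorescence was read at 540/590 nm against Rose Bengal sodium as reference.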

[7] = qHTS assay to test for compound auto fluorescence at 535 nm (green) in HepG2 cells (AID 720675)
[8] = qHTS assay to test for compound auto fluorescence at 460 nm (blue) in HEK293 cells (AID 720678)
Summary of the method: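 Blue read-out at excitation 405 nm and emission 460 nm follows overnight compound exposure of HEK293 cells at 37C in 5% CO2. Activity is given as auto fluorescence equivalency to triamterene.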

[9] = qHTS assay to test for compound auto fluorescence at 590 nm (red) in HEK293 cells (AID 720679)
Summary of the method: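 Red channel, Ex/Em 540/590nm; signal expressed as equivalency to Rose Bengal sodium. HEK293, 2,000 cells/well, 10% dialyzed FBS; 23 nL compound pinned after 4-5 hr attachment; overnight 37C/5% CO2 before reading.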

[10] = qHTS assay to test for compound auto fluorescence at 535 nm (green) in HEK293 cells (AID 720680)
[11] = qHTS assay to test for compound auto fluorescence at 460 nm (blue) in HEK293 cell free culture (AID 720681)
Summary of the method: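 Compounds were added to cell-free DMEM with 10% FBS and fluorescence read directly. The blue channel used 405 nm excitation and 460 nm emission, with triamterene as the reference fluorophore.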

[12] = qHTS assay to test for compound auto fluorescence at 535 nm (green) in HEK293 cell free culture (AID 720682)
Summary of the method: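 Steps: dispense DMEM/10% FBS into empty wells; pin in compound or DMSO; measure fluorescence at 485/535 nm. Values are fluorescein equivalents.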

[13] = qHTS assay to test for compound auto fluorescence at 590 nm (red) in HEK293 cell free culture (AID 720683)
Summary of the method: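 Cell-free wells of DMEM with 10% FBS received compound, and intrinsic fluorescence was read at excitation/emission 540/590 nm. Values expressed as equivalence to Rose Bengal sodium.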

[14] = qHTS assay to test for compound auto fluorescence at 590 nm (red) in HepG2 cell free culture (AID 720684)
Summary of the method: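 Compounds are added to culture medium (MEM, 10% FBS) lacking cells, then fluorescence is read at excitation 540 nm, emission 590 nm, with Rose Bengal sodium as the equivalency standard.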

[15] = qHTS assay to test for compound auto fluorescence at 460 nm (blue) in HepG2 cell free culture (AID 720685)
Summary of the method: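 Compound (23 nL) or DMSO pinned into cell-free MEM with 10% FBS; blue fluorescence read at 405/460 nm excitation/emission, expressed as auto-fluorescence equivalency to triamterene.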

[16] = qHTS assay to test for compound auto fluorescence at 535 nm (green) in HepG2 cell free culture (AID 720686)
[17] = qHTS assay to test for compound auto fluorescence at 460 nm (blue) in HepG2 cells (AID 720687)
Summary of the method: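 HepG2 cells in MEM with 10% FBS, attached overnight at 37 C, were exposed to compound or DMSO for 1 hr at 37 C, 5% CO2. Blue fluorescence was read at 405/460 nm, with triamterene as reference fluorophore.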

[18] = target: Glucocorticoid receptor (Homo sapiens) (UniProt P04150); assay: qHTS assay to identify small molecule agonists of the glucocorticoid receptor (GR) signaling pathway (AID 720691; active means well fitted activation curve with a large enough effect in the signal ratio in the repeat runs, not every such curve was filed as active; the % refers to the signal ratio)
Summary of the method: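 Reporter read-out: fluorescence intensity following 2 h room-temperature LiveBLAzer B/G FRET substrate loading. Prior step: GR-bla HeLa cells held 4 h, then treated 18 h at 37 C.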

[19] = target: Glucocorticoid receptor (Homo sapiens) (UniProt P04150); assay: qHTS assay to identify small molecule antagonists of the glucocorticoid receptor (GR) signaling pathway (AID 720692; active means well fitted inhibition curve with a large enough effect in the signal ratio in the repeat runs, not every such curve was filed as active; the % refers to the signal ratio; further: potency means the concentration at half of the fitted maximal effect)
Summary of the method: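 Dexamethasone (5 nM final) stimulated a stably integrated GRE-beta-lactamase reporter in HeLa cells during 18 h co-incubation with compounds; signal was quantified as fluorescence intensity of B/G FRET substrate after 2 h.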

[20] = qHTS assay for small molecule disruptors of the mitochondrial membrane potential (AID 720635)
Summary of the method: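 HepG2 cells exposed to compound 1 hr at 37C, then Mito-MPS dye 30 min. Ratio read of aggregate (540/590 nm) versus monomer (490/535 nm) fluorescence.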

Glucocorticoid receptor (Homo sapiens), sequence (P04150 whole entry, looked up): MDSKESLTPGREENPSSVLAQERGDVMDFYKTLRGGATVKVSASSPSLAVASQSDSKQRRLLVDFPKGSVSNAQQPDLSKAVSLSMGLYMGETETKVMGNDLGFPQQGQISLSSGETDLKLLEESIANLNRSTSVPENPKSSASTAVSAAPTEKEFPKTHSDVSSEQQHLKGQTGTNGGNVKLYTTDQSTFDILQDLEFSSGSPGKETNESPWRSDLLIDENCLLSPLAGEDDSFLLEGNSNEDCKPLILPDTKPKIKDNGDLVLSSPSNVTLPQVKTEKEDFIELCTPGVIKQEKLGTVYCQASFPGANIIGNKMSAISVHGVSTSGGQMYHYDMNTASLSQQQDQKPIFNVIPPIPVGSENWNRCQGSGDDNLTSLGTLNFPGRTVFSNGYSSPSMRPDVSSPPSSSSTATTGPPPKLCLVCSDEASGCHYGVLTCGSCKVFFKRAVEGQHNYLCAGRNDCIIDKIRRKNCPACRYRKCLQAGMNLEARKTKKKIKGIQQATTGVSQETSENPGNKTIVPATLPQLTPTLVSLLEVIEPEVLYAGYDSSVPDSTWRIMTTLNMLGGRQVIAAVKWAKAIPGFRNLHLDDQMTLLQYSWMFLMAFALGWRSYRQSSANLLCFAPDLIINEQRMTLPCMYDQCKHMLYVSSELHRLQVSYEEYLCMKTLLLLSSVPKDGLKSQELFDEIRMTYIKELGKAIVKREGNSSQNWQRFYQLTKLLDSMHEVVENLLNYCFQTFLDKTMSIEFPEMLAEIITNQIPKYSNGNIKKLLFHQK

SMILES | Potency [1] | Potency [2] | Potency [3] | Potency [4] | Potency [5] | outcome [6] | outcome [7] | outcome [8] | outcome [9] | outcome [10] | outcome [11] | outcome [12] | outcome [13] | outcome [14] | outcome [15] | outcome [16] | outcome [17] | outcome [18] | Potency [19] | Potency [20]
CCCCN=C=O | inactive | inactive | inactive | inactive | inactive | inactive | inactive | inactive | inactive | inactive | inactive | inactive | inactive | inactive | inactive | inactive | inactive | – | – | –
CC(=O)C(C)(C)C | inactive | inactive | inactive | inactive | inactive | inactive | inactive | inactive | inactive | inactive | – | inactive | inactive | inactive | inactive | – | inactive | inactive | inactive | –
COC(=O)c1cncn1C(C)c1ccccc1 (stereo not drawn) | inactive | inactive | inactive | inactive | inactive | inactive | inactive | inactive | – | inactive | inactive | inactive | inactive | inactive | inactive | inactive | inactive | – | – | –
COc1cc(Cl)c(OC)cc1Cl | inactive | inactive | inactive | inactive | inactive | inactive | inactive | inactive | inactive | inactive | inactive | inactive | inactive | inactive | inactive | – | – | inactive | inactive | –
CC(C)(Cl)[N+](=O)[O-] | inactive | inactive | inactive | inactive | inactive | – | inactive | inactive | inactive | inactive | inactive | inactive | inactive | inactive | inactive | inactive | inactive | – | – | –
O=C(O)COc1ccc(Cl)cc1 | inactive | inactive | inactive | inactive | inactive | inactive | inactive | inactive | inactive | inactive | inactive | inactive | inactive | inactive | inactive | – | inactive | – | inactive | –
CCOC(=O)C(Cl)C(C)=O (stereo not drawn) | inactive | inactive | inactive | inactive | inactive | inactive | inactive | inactive | inactive | inactive | inactive | inactive | inactive | inactive | inactive | – | inactive | – | – | –
CC[C@H]1C[C@H]2[C@@H]3CCC4=CC(=O)CC[C@@H]4[C@H]3CC[C@]2(C)[C@H]1O | inactive | inactive | inactive | inactive | inactive | – | inactive | inactive | inactive | inactive | inactive | inactive | inactive | inactive | inactive | inactive | inactive | – | – | –
C=CCOC(C)=O | inactive | inactive | inactive | inactive | inactive | inactive | inactive | inactive | inactive | – | inactive | inactive | inactive | inactive | inactive | inactive | inactive | inactive | – | –
C=CC(=O)OC(C)(C)C | inactive | inactive | inactive | inactive | – | inactive | inactive | inactive | inactive | inactive | inactive | inactive | inactive | inactive | inactive | – | inactive | inactive | – | –
O=C(O)c1ccccc1C(=O)Nc1cccc2ccccc12 | inactive | inactive | inactive | inactive | inactive | inactive | inactive | inactive | inactive | inactive | inactive | inactive | inactive | inactive | inactive | inactive | – | – | – | –
CCOP(=O)(OCC)O/C(=C/Cl)c1ccc(Cl)cc1Cl | inactive | inactive | inactive | inactive | inactive | inactive | inactive | inactive | inactive | – | inactive | inactive | inactive | inactive | inactive | – | – | inactive | 49 µM (active) | –
CC(C)(CCl)C(=O)Cl | inactive | inactive | inactive | inactive | inactive | inactive | inactive | inactive | inactive | – | inactive | inactive | inactive | inactive | inactive | inactive | inactive | inactive | – | –
CCOC(=O)CBr | inactive | inactive | inactive | inactive | inactive | inactive | inactive | inactive | – | – | inactive | inactive | inactive | inactive | inactive | inactive | inactive | inactive | – | –
CN(C)c1ccc(N(C)C)cc1 | inactive | inactive | inactive | inactive | – | inactive | inactive | inactive | – | inactive | – | inactive | inactive | inactive | inactive | inactive | inactive | – | – | inactive
CCCCOC(=O)c1ccccc1C(=O)OCc1ccccc1 | inactive | inactive | inactive | inactive | inactive | inactive | inactive | inactive | inactive | inactive | – | inactive | inactive | inactive | inactive | inactive | inactive | – | – | –
CCCN(CCCl)c1c([N+](=O)[O-])cc(C(F)(F)F)cc1[N+](=O)[O-] | inactive | inactive | inactive | inactive | – | inactive | inactive | inactive | inactive | inactive | inactive | inactive | inactive | inactive | inactive | inactive | inactive | inactive | – | –
